Experimental data from PubChem BioAssay (NCATS).
Results filed as inconclusive are left out. A number with no mark means an inactive call. The source made the active and inactive calls. Calls follow the shape of the full dose curve; tested in HEK293 reporter line.

Assay: qHTS for Inhibitors of the Functional Ribonucleoprotein Complex (vRNP) of Lassa (LASV) Arenavirus: LASV Primary Screen - GLuc reporter signal (AID 1347082); also: nearly all actives have a fitted effect of over 60% in size
Details: LASV minigenome vRNP, Gaussia luciferase reporter; series mostly up to 57.5 µM; activity change, negative = inhibition: at the top concentration
% is scaled to controls: 0 for no effect and ±100 for the full control effect.

Structure (SMILES) | activity change, negative = inhibition | Potency
OC(C#CCN1CCCC1)(c1ccccc1)c1ccccc1 | 3.93% | 
CCN(CC)CCOC(=O)C(c1ccccc1)C1CCCCC1 (centres undefined) | 3.88% | 
O=C(O)CCC(=O)OC[C@@H](NC(=O)C(Cl)Cl)[C@H](O)c1ccc([N+](=O)[O-])cc1 | -3.71% | 
C[C@@H](CN(C)C)CN1c2ccccc2Sc2ccccc21 | -13.7% | 
CCOc1cc(N)c(Cl)cc1C(=O)NCC1CN(Cc2ccc(F)cc2)CCO1 (centres undefined) |  | inactive
CN1CCN(C2Cc3ccccc3Sc3ccc(Cl)cc32)CC1 (centres undefined) | -22.1% | 
COc1cc(C(=O)OCCCN2CCCN(CCCOC(=O)c3cc(OC)c(OC)c(OC)c3)CC2)cc(OC)c1OC |  | inactive
CSc1ccc(/C=C2/C(C)=C(CC(=O)O)c3cc(F)ccc32)cc1 | 2.47% | 
O=C(O)CNC(=O)c1ccccc1I | 8.09% | 
COc1cccc(N(C)C(=S)Oc2ccc3c(c2)CCCC3)n1 |  | inactive
c1ccc(OCc2ccc(CCCN3CCOCC3)cc2)cc1 | -18.6% | 
CCCCCCCCCCCCOS(=O)(=O)O | 0.535% | 
Cc1nc2sccn2c(=O)c1CCN1CCC(=C(c2ccc(F)cc2)c2ccc(F)cc2)CC1 |  | inactive
CC1(C)[C@@H]2CC[C@@]1(C)C(=O)C2 | -11.6% | 
CN(C)CCC(c1ccccc1)c1ccccn1 (centres undefined) |  | inactive
COc1ccc2c(c1)c(CC(=O)OCC(=O)O)c(C)n2C(=O)c1ccc(Cl)cc1 |  | inactive
CN(C)CCOc1ccccc1Cc1ccccc1 | -0.917% | 
CC(=O)[C@@]1(O)CC[C@H]2[C@@H]3CCC4=CC(=O)CC[C@]4(C)[C@H]3CC[C@@]21C |  | inactive
OC(CCN1CCCCC1)(c1ccccc1)c1ccccc1 | 4.49% | 
